Screening results deposited in PubChem BioAssay by several laboratories.
ADAM17 inh: inhibits human ADAM17. inhibition, % at 6.95 µM. P78536. AID 720648. 370,000 compounds, 0.83% hits. recombinant ADAM17, EDANS/DABCYL FRET peptide cleavage;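 active = inhibition above the mean of compounds lying between control limits plus 3 SD, set per campaign, cut at about 8.5% in these data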;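 note: 0% = DMSO-only wells as the low control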
Target sequence (P78536 215-824 limits assumed): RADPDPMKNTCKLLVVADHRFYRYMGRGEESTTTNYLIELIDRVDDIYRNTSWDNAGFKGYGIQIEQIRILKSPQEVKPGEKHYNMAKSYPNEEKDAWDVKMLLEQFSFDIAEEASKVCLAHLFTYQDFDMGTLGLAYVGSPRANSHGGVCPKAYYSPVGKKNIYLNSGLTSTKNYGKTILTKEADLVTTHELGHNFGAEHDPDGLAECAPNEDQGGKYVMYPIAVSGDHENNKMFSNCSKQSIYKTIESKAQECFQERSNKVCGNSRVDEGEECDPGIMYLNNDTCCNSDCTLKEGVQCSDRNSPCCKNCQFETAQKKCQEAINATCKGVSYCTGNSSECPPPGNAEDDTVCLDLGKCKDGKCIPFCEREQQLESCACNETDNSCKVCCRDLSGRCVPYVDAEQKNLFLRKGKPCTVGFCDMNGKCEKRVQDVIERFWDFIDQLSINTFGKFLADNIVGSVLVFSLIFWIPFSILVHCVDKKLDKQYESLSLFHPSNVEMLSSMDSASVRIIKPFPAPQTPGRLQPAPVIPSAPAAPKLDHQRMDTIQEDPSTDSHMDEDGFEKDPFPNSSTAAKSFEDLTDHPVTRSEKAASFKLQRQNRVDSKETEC
GRIN3A LBD mod: NR3A (human) ligand-binding domain modulation; NR3A LBD differential scanning fluorimetry, Tm shift; 0% = protein alone, 100% = glycine-bound protein; Tm shift relative to glycine control, % at 25 µM; 340,000 compounds, 2.5% hits; AID 1259313;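 active = melting temperature shift of at least 10% of the positive control shift, at one fixed dose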
FAS TE block: inhibitors of human fatty acid synthase thioesterase domain; P49327; 360,000 compounds, 0.67% hits; recombinant FAS-TE, OMFH fluorogenic substrate, fluorescence endpoint; inhibition, % at 15 µM;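 active = compounds whose normalised, plate-corrected inhibition of enzyme fluorescence in the single-dose primary screen is 50% or more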;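 note: 0% = DMSO with enzyme and 100% = substrate without enzyme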
proKLK7 act: proKLK7 (human) activation, primary screen; P49862; purified proKLK7, EDANS-DABCYL substrate fluorescence; 100% is mature enzyme control, 0% vehicle; activation, % at 7 µM; 370,000 compounds, 0.9% hits; AID 652039;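 active = activation above the mean of all tested compounds plus 3 SD, computed per campaign excluding outliers beyond control limits, cut at about 13% in these data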
ADAM10 inh: ADAM10 inhibition, QFRET primary screen. AID 720582. 370,000 compounds, 0.62% hits. O14672. inhibition, % at 7 µM. recombinant ADAM10, EDANS/DABCYL FRET peptide cleavage, 3 h;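 active = inhibition above a per-campaign cutoff equal to the mean of compounds falling between control-based bounds plus 3 SD, cut at about 20% in these data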;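 note: 0% = DMSO wells while the 100% control is not disclosed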
FAS-TE inh conf: confirmation of human fatty acid synthase thioesterase inhibitors. shares compounds with FAS TE block. recombinant FAS-TE, OMFH fluorogenic substrate, fluorescence. inhibition, % at 15 µM. 2,300 compounds, 45% hits;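 active = compounds inhibiting the enzyme by at least 50% at 15 µM in any one of the replicates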;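 note: 0% = enzyme with DMSO only and 100% = wells lacking enzyme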
Numbers without * were called inactive. An excerpt weighted towards active compounds, which were near 4.6% of everything screened.

How did Cc1ccc(NC(=O)CN2C(=O)CSc3ccc(S(=O)(=O)N4CCCCC4)cc32)cc1 do in these assays?
ADAM17 inh: 3.6; GRIN3A LBD mod: -4.1; FAS TE block: 55.7*; proKLK7 act: -0.1; ADAM10 inh: 10.0; FAS-TE inh conf: 41.8*

Results for O=[N+]([O-])c1ccc(-c2nc(NCC3CCCO3)c3ccccc3n2)cc1 (stereo unspecified) ?
ADAM17 inh: -2.4; GRIN3A LBD mod: 0.8; FAS TE block: 60.3*; proKLK7 act: 0.3; ADAM10 inh: -0.4; FAS-TE inh conf: 16.2

What do the screens show for `COc1cccc(NC(=O)CN2C(=O)CSc3ccc(S(=O)(=O)N4CCCCC4)cc32)c1`?
ADAM17 inh: 3.1; GRIN3A LBD mod: -2.3; FAS TE block: 53.3*; proKLK7 act: 0.4; ADAM10 inh: 12.4; FAS-TE inh conf: 65.8*

How did CC(C)(C)c1ccc(C(=O)OCCNC(=O)c2c(Cl)nc3ccccn23)cc1 do in these assays?
ADAM17 inh: 1.7; GRIN3A LBD mod: -8.6; FAS TE block: 65.9*; proKLK7 act: 0.1; ADAM10 inh: 4.7; FAS-TE inh conf: 74.9*

How did O=C(COC(=O)c1cc(F)c(F)cc1Cl)NC1CCCCCC1 do in these assays?
ADAM17 inh: -1.2; FAS TE block: 55.6*; proKLK7 act: 0.2; ADAM10 inh: -3.8; FAS-TE inh conf: 67.6*

What do the screens show for `Cn1c(Cc2cccs2)nnc1SCC(=O)Nc1ccc2cn[nH]c2c1`?
ADAM17 inh: -2.4; proKLK7 act: -0.6; ADAM10 inh: 3.3

Results for COc1ccccc1NS(=O)(=O)c1cc(NC(=O)c2sccc2C)ccc1N1CCCC1 ?
ADAM17 inh: 7.4; GRIN3A LBD mod: -0.9; FAS TE block: 58.4*; proKLK7 act: -2.7; ADAM10 inh: 15.8; FAS-TE inh conf: 3.3

What do the screens show for `Cc1csc(N(C(=O)CCNC(=O)c2ccc([N+](=O)[O-])cc2)c2ccccc2)n1`?
ADAM17 inh: -4.7; GRIN3A LBD mod: 0.7; FAS TE block: 72.4*; proKLK7 act: 0.1; ADAM10 inh: -4.5; FAS-TE inh conf: 78.1*

What do the screens show for `COc1ccccc1CNC(=O)COC(=O)/C=C/c1ccc(OC(F)F)c(OC)c1`?
ADAM17 inh: -3.9; GRIN3A LBD mod: 1.9; FAS TE block: -1.0; proKLK7 act: 0.6; ADAM10 inh: -13.8

What do the screens show for `COc1ccc(CCNC(=O)c2cc(-c3ccc(C)c(C)c3O)n[nH]2)cc1OC`?
ADAM17 inh: -2.0; GRIN3A LBD mod: -2.5; FAS TE block: 4.9; proKLK7 act: -0.6; ADAM10 inh: 6.5

How did COc1ccc(CNc2nc(C)c([N+](=O)[O-])c(C)c2C#N)cc1 do in these assays?
ADAM17 inh: 1.8; GRIN3A LBD mod: -7.7; FAS TE block: 43.2; proKLK7 act: -0.1; ADAM10 inh: 3.8

What do the screens show for `O=C(C[C@H]1C[C@H](C(=O)N2CCOCC2)[C@@]2(CCC3CCCC3)c3[nH]c4ccc(Cl)cc4c3CCN2C1=O)NCC12CC3CC(CC(C3)C1)C2`?
ADAM17 inh: -6.7; GRIN3A LBD mod: -1.2; FAS TE block: 82.0*; proKLK7 act: 0.6; ADAM10 inh: -6.2; FAS-TE inh conf: 1.9

Results for CCCC1CCC2(CC1)CCC2OC(=S)Nc1ccccc1 (stereo unspecified) ?
ADAM17 inh: -3.2; ADAM10 inh: -6.1

Results for Cc1ccc(S(=O)(=O)Nc2nc(-c3ccccc3)cs2)cc1 ?
ADAM17 inh: -4.0; GRIN3A LBD mod: -3.6; FAS TE block: 2.3; proKLK7 act: -0.1; ADAM10 inh: -6.0

Results for O=C(NCc1ccco1)c1ccccc1NS(=O)(=O)c1ccc(Cl)s1 ?
ADAM17 inh: -3.1; GRIN3A LBD mod: -2.9; FAS TE block: 0.4; proKLK7 act: -0.4; ADAM10 inh: -5.8

How did CCCCCn1nnnc1C1(C)CCCCC(=O)N1Cc1ccco1 (stereo unspecified) do in these assays?
ADAM17 inh: -1.3; proKLK7 act: -0.1; ADAM10 inh: -1.3

How did Oc1ccc(N=Nc2c(O)ccc3ccccc23)cc1 do in these assays?
ADAM17 inh: 5.9; GRIN3A LBD mod: 5.6; FAS TE block: 31.2; proKLK7 act: 0.2; ADAM10 inh: 14.8

How did COCCN(C(=O)C1CCC1)c1c(N)n(CC(C)C)c(=O)[nH]c1=O do in these assays?
ADAM17 inh: -2.6; GRIN3A LBD mod: -0.4; FAS TE block: -4.2; proKLK7 act: -0.7; ADAM10 inh: -6.4

What do the screens show for `O=C(COc1ccc(Cl)cc1)Nc1ccc(C(=O)O)cc1NC(=O)COc1ccc(Cl)cc1`?
ADAM17 inh: 1.6; GRIN3A LBD mod: 10.2*; FAS TE block: 51.0*; proKLK7 act: -0.1; ADAM10 inh: 0.0; FAS-TE inh conf: 65.7*

What do the screens show for `COC(=O)C1=C(C)N(Cc2ccc(Br)cc2)C(=S)NC1c1ccc(OC)cc1` (stereo unspecified)?
ADAM17 inh: 1.1; proKLK7 act: -0.1; ADAM10 inh: 8.4

Results for CCC(CC)c1nnc(NC(=O)c2ccc(N3CCCCC3)c([N+](=O)[O-])c2)s1 ?
ADAM17 inh: -2.9; GRIN3A LBD mod: -7.2; FAS TE block: 21.8; proKLK7 act: 0.3; ADAM10 inh: -2.0

What do the screens show for `Cc1ccccc1Cn1cc(S(=O)(=O)c2ccc(C(C)C)cc2)c(=O)c2cc3c(cc21)OCO3`?
ADAM17 inh: -3.5; GRIN3A LBD mod: 0.0; FAS TE block: 61.8*; proKLK7 act: -0.2; ADAM10 inh: -9.8; FAS-TE inh conf: 32.4

What do the screens show for `CC(O)(c1cccc(F)c1)c1nc(-c2ccccc2)cs1` (stereo unspecified)?
ADAM17 inh: 0.6; FAS TE block: 17.0; proKLK7 act: 0.3; ADAM10 inh: 6.3

How did COC(=O)C1=C(C)N(Cc2ccc(C(F)(F)F)cc2)C(=NCc2ccc(OC)cc2)NC1c1ccccc1C(F)(F)F (stereo unspecified) do in these assays?
ADAM17 inh: 1.2; proKLK7 act: 0.0; ADAM10 inh: 13.5

How did CC(=O)NCCC(=O)Nc1nc(-c2c[nH]c3ccccc23)cs1 do in these assays?
ADAM17 inh: -1.0; GRIN3A LBD mod: 5.0; FAS TE block: -3.3; proKLK7 act: -0.6; ADAM10 inh: 10.4

Results for COC(=O)N1C(=O)[C@](c2ccc(OC)cc2)(C(C)C)N1C(=O)OC ?
ADAM17 inh: -0.9; GRIN3A LBD mod: -1.2; FAS TE block: 71.7*; proKLK7 act: -0.4; ADAM10 inh: -3.5; FAS-TE inh conf: 82.4*
